This is an account of results in PubChem BioAssay (NCATS).

A short description of assay [1]: P-glycoprotein substrates identified in KB-3-1 adenocarcinoma cell line, qHTS therapeutic library screen (AID 1346986). Also: nearly all actives have a fitted effect of over 60% in size. The method in brief: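 72 h cell-killing screen, 500 cells/well, CellTiter-Glo luminescence. Paired lines KB-3-1/KB-8-5-11; P-gp dependence checked by tariquidar co-treatment and HEK-293 MDR-19 versus empty-vector cells.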
A short description of assay [2]: P-glycoprotein substrates identified in KB-8-5-11 adenocarcinoma cell line, qHTS therapeutic library screen (AID 1346987). Also: nearly all actives have a fitted effect of over 65% in size. As to activity change, negative = cytotoxicity: series mostly up to about 44 µM; % is scaled to controls: 0 for no effect and ±100 for the full control effect. The method, boiled down: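 Luminescence from CellTiter-Glo, read 5 min after addition, quantified survival of KB-8-5-11 (P-gp-overexpressing) cells exposed to compounds for 72 h. AC50 was derived from concentration-response curves.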
On the technique in general: In qHTS, concentration-response curves come from the screen itself.

Records with an inconclusive call do not appear. Unmarked numbers belong to inactive results. Active and inactive are the calls of the source. Calls follow the shape of the dose curve; as a rule, active = well fitted curve in the direction sought with a large enough effect; inconclusive = small, poorly fitted or top-dose-only effect, or another doubt; inactive = no such curve, though single readings can be large; an effect the other way counts as inactive or inconclusive.

`COc1c(C)c(OCC=C(C)C)cc2c1C(=O)NC2=O`: the Potency result in assay [1] and in assay [2] was “inactive” throughout.

`COc1c(OC2OC(CO)C(O)C(O)C2O)ccc(O)c1C(=O)OCc1ccccc1O[C@@H]1O[C@H](CO)[C@@H](O)[C@H](O)[C@H]1O` (stereo not given in full): the Potency result in assay [1] and in assay [2] was “inactive” each time.

`C=C(C)[C@H]1C[C@@H](O)C(=C)CC[C@@H](O)C(=C)[C@@H](O)C1`: the Potency entry in assay [1] and in assay [2] was “inactive” each time.

With `C=CC(C)(C)C12CC3C(=O)NC(Cc4cnc[nH]4)C(=O)N3C1Nc1ccccc12` (stereo not given), the Potency result in assay [1] and in assay [2] was “inactive” throughout.

For `CC(/C=C/C1(O)C2(C)COC1(C)CC(=O)C2)O[C@@H]1O[C@H](CO)[C@@H](O)[C@H](O)[C@H]1O` (stereo not given in full), the Potency result in assay [1] and in assay [2] was “inactive” each time.

In the case of `C/C=C(/C)C(=O)O[C@H]1C=C(C)C[C@H](OC(=O)c2ccc(O)cc2)C2[C@](O)(C(C)C)CC[C@@]21C` (stereo not given in full), the Potency result in assay [1] and in assay [2] was “inactive” each time.

In the case of `CCn1cc(C2=NOC(C(=O)Nc3c(C)n(C)n(-c4ccccc4)c3=O)C2)c(C)n1` (stereo not given), the Potency entry in assay [1] and in assay [2] was “inactive” each time.

As to `CC(/C=C/[C@]1(O)[C@@]2(C)CO[C@@]1(C)C[C@@H](O)C2)=C\C(=O)O[C@@H]1O[C@H](CO)[C@@H](O)[C@H](O)[C@H]1O`, the Potency entry in assay [1] and in assay [2] was “inactive” each time.

`CC(=O)c1c(C)cc(O)cc1O[C@@H]1O[C@H](CO)[C@@H](O)[C@H](O)[C@H]1O`: the Potency result in assay [1] and in assay [2] was “inactive” throughout.

As for `C=C1CCC2C(C)(COC3OC(COC(=O)CC(=O)O)C(O)C(O)C3O)CCCC2(C)C1CCC1=CCOC1=O` (stereo not given), the Potency result in assay [1] and in assay [2] was “inactive” in each case.

As for `COC(=O)CC[C@@H](C)[C@H]1CC[C@H]2[C@@H]3CC(=O)[C@H]4C[C@H](OC(C)=O)CC[C@]4(C)[C@H]3CC[C@]12C`, the Potency result in assay [1] and in assay [2] was “inactive” throughout.

Consider `C[C@@H]1O[C@@H](O[C@H]2[C@H](OC(=O)[C@]34CCC(C)(C)C[C@H]3C3=CCC5[C@@]6(C)CC[C@H](O[C@@H]7O[C@H](CO[C@@H]8OC[C@H](O)[C@H](O)[C@H]8O)[C@@H](O)[C@H](O)[C@H]7O)C(C)(C)C6CC[C@@]5(C)[C@]3(C)C[C@H]4O)OC[C@@H](O)[C@@H]2O)[C@H](O)[C@H](O)[C@H]1O[C@@H]1OC[C@H](O)[C@H](O[C@@H]2OC[C@@H](O)[C@H](O)[C@H]2O)[C@H]1O` (stereo not given in full), for which the outcome in assay [1] is “inactive [at 9.29 µM]”. Besides, the activity change, negative = cytotoxicity in assay [2] was 1.25% [at 9.29 µM].

With `COc1ncc(-c2ccc3c(Nc4cc(Oc5cc(F)cc(F)c5)cc(C(=O)O)c4)c(S(=O)(=O)NC4CC4)cnc3c2)c(OC)n1`, the Potency result in assay [1] and in assay [2] was “inactive” in each case.

Consider `C=C1C[C@]23C[C@H]1CC[C@H]2[C@@]12C=C[C@H](O)[C@@](C)(C(=O)O1)[C@H]2[C@@H]3C(=O)O`, for which the Potency result in assay [1] and in assay [2] was “inactive” in each case.

As to `C=CC(C)(C)O[C@@H]1O[C@H](CO[C@@H]2OC[C@](O)(CO)[C@H]2O)[C@@H](O)[C@H](O)[C@H]1O`, the Potency entry in assay [1] and in assay [2] was “inactive” each time.

`C[C@@H]1O[C@@H](O[C@H]2[C@H](OC(=O)[C@]34CCC(C)(C)C[C@H]3C3=CCC5[C@@]6(C)C[C@H](O)[C@H](O[C@@H]7O[C@H](CO)[C@@H](O[C@@H]8O[C@H](CO)[C@@H](O)[C@H](O)[C@H]8O)[C@H](O)[C@H]7O)[C@@](C)(CO)C6[C@H](O)C[C@@]5(C)[C@]3(C)C[C@H]4O)OC[C@H](O)[C@@H]2O)[C@H](O)[C@H](O)[C@H]1O[C@@H]1OC[C@@H](O)[C@H](O[C@@H]2OC[C@](O)(CO)[C@H]2O)[C@H]1O` (stereo not given in full): the outcome in assay [1] and in assay [2] was “inactive [at 9.29 µM]” in each case.

Regarding `CC(C)c1ccc(CC(=O)N2CCC[C@@H](c3cccc(OC(C)(C)C(=O)O)c3)C2)cc1`, the Potency result in assay [1] and in assay [2] was “inactive” in each case.

`NCCOCCOCCNC(=O)Cc1ccc(Nc2nc(NCc3ccc(F)cc3)nc(NCC3CCCCC3)n2)cc1`: the Potency entry in assay [1] and in assay [2] was “inactive” throughout.

Take `Cc1ccc2c(c1)C=Cc1cc(C)ccc1C2c1cn(Cc2ccc(C(=O)Nc3nn[nH]n3)o2)c(=O)[nH]c1=S`: the Potency result in assay [1] and in assay [2] was “inactive” each time.

For `COc1ccc2c(c1)OC[C@]1(O)c3cc4c(cc3O[C@H]21)OCO4`, the Potency entry in assay [1] and in assay [2] was “inactive” throughout.

`COC(=O)C1(Cc2ccc(O)cc2)OC(=O)C(OC)=C1c1ccc(O)cc1` (stereo not given): the Potency result in assay [1] and in assay [2] was “inactive” each time.

As to `Cc1c(N2C(=O)c3ccc(C(=O)O)cc3C2=O)c(=O)n(-c2ccccc2)n1C`, the Potency result in assay [1] and in assay [2] was “inactive” in each case.

For the molecule `C[C@@H]1CC[C@]2(C(=O)O)CC[C@]3(C)C(=CCC4[C@]5(C)C(CC[C@]43C)C(C)(C)[C@@H](O)[C@H](O)[C@@H]5O)C2[C@]1(C)O` (stereo not given in full), the Potency result in assay [1] and in assay [2] was “inactive” each time.

For the molecule `C/C(=C\CCC(C(=O)O)C1CCC2(C)C3=C(CCC12C)C1(C)CCC(=O)C(C)(C)C1CC3)C(=O)O` (stereo not given), the Potency entry in assay [1] and in assay [2] was “inactive” throughout.

Turning to `C[C@@H]1O[C@@H](O[C@H]2[C@H](O[C@H]3CC[C@@]4(C)C(CC[C@]5(C)C4CC=C4[C@@H]6CC(C)(C)CC[C@]6(C(=O)O)CC[C@]45C)[C@]3(C)CO)OC[C@H](O)[C@@H]2O)[C@H](O)[C@H](O[C@@H]2OC[C@@H](O)[C@H](O)[C@H]2O)[C@H]1O` (stereo not given in full), in assay [1], the outcome was “inactive [at 9.29 µM]”. The activity change, negative = cytotoxicity in assay [2] is -3.86% [at 9.29 µM].
